Measured values published in PubChem BioAssay (NCI).
Values joined by “and” are separate entries in the source; they are usually repeats but may differ in a detail not shown here. Identical values can stand only once. Compounds without any hit were thinned out: in the full panel of roughly 79,000, 15% have a hit. Rule as the data show it: active = growth inhibition above about 70%; inactive = the rest.

Columns and labels:
[1] = NCI Yeast Anticancer Drug Screen. Data for the rad50 strain (AID 155);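 also: 0% = growth of vehicle-only cultures of the same strain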; details: S. cerevisiae rad50 strain growth inhibition; at 50.0 µM; stronger effect = higher value
Procedure, shortened: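 Vehicle-treated cultures provide the reference for the growth inhibition reported for compound-exposed, repair-deficient yeast.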

[2] = NCI Yeast Anticancer Drug Screen. Data for the mec2-1 strain (AID 157); details: S. cerevisiae mec2-1 strain, at 50.0 µM, stronger effect = higher value
Procedure, shortened: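 Using mec2-1 yeast: add compound, measure growth, express inhibition versus vehicle-treated cultures.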

[3] = NCI Yeast Anticancer Drug Screen. Data for the sgs1 mgt1 strain (AID 161);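 also: 0% = growth of cultures given vehicle only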; details: S. cerevisiae sgs1 mgt1 strain, at 50.0 µM, stronger effect = higher value
Procedure, shortened: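 Yeast cells carrying a defined DNA-repair defect were exposed to test compounds. Growth inhibition was measured relative to vehicle-treated controls.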

[4] = NCI Yeast Anticancer Drug Screen. Data for the cln2 rad14 strain (AID 165);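 also: 0% = growth equal to vehicle treated cultures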; details: S. cerevisiae cln2 rad14 strain, at 50.0 µM, stronger effect = higher value
Procedure, shortened: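 Yeast strain cln2 rad14, bearing defects in cell cycle control and DNA repair, serves as the test system; values reflect growth inhibition compared with vehicle.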

[5] = NCI Yeast Anticancer Drug Screen. Data for the bub3 strain (AID 167); details: S. cerevisiae bub3 mutant strain, at 50.0 µM, stronger effect = higher value
Procedure, shortened: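 Mutant yeast screening strain plus compound; vehicle-treated cultures serve as the 0% inhibition reference.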

[6] = NCI Yeast Anticancer Drug Screen. Data for the mlh1 rad18 strain (AID 175); details: S. cerevisiae mlh1 rad18 strain growth inhibition; at 50.0 µM; stronger effect = higher value
Procedure, shortened: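 Steps: expose repair-defective yeast to compound; measure growth; express inhibition against vehicle-treated controls.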

Measured: growth inhibition

CCOP(=O)(OCC)c1cc2cc(O)ccc2oc1=O
inactive: [1] -40% | [2] -26% | [3] -32.2% | [4] 2.75% | [5] -8.75% | [6] -50.7%

O=C(O)CN(CCN(CC(=O)O)CC(=O)O)CC(=O)O.[Ni+2]
inactive: [1] -29.2% | [2] -23% | [3] -11.5% | [4] -15% | [5] 0.4% | [6] -19.9%

C/C(=N\N=C(N)N)C(CN1CCCCC1)C(c1ccccc1)c1c(O)c2ccccc2oc1=O (centres undefined)
inactive: [1] 13.7% | [2] -2.6% | [3] 10.6% | [4] 24.4% | [5] 28.9% | [6] 16.9%

CCCC(=O)OCC[N+](C)(C)C
inactive: [1] -1.35% and 12.7% | [2] -21.9% and -18.6% | [3] -10.7% and 25.4% | [4] 18.9% and 5.95% | [5] -12.1% and 6.6% | [6] 4.05% and 18.2%

N.N.N.O=N[O-].O=N[O-].O=N[O-].[Co+3]
inactive: [1] -2.05% | [2] 9.65% | [3] -6.25% | [4] 18.6% | [5] 6.5% | [6] -10.4%

C1=CC(N2CCOCC2)CC1 (centres undefined)
inactive: [1] -24.2% | [2] 30.2% | [3] 1.75% | [4] -45.5% | [5] -30.4% | [6] 2.25%

ClCCN(CCCl)c1ccc(CCN2CCOCC2)cc1
inactive: [1] 46.2% | [2] 15.9% | [3] 19.5% | [4] 37.4% | [5] -0.1% | [6] 9.3%

N/N=C(\N)c1nn[nH]n1
inactive: [1] -9.55% | [2] -12.4% | [3] -12.7% | [4] -6.05% | [5] 12.9% | [6] -11.9%

N#CC(c1ccccc1)c1ccccc1
inactive: [1] -12.9% | [2] 9.35% | [3] -4.55% | [4] -17.6% | [5] 20.6% | [6] 31.3%

CNC(=O)C(CC(C)[N+](C)(C)C)(c1ccccc1)c1ccccc1 (centres undefined)
inactive: [1] 14.2% | [2] 8.4% | [3] 14.5% | [4] 17.9% | [5] 4.85% | [6] 11.4%

CN1CC=C(c2cccn2C)CC1
inactive: [1] -24.2% | [2] -24.9% | [3] -6.45% | [4] 4.05% | [5] -10.4% | [6] -37.8%

[CH3][Sb]1([Cl])[CH2]CC[CH2]1
inactive: [1] 0.2% | [2] 26.1% | [3] -5.6% | [4] -3.1% | [5] 32.5% | [6] 27%

CCCCOP(=O)(OCCCC)OC(C)C(C)=O (centres undefined)
inactive: [1] -0.15% | [2] 2.75% | [3] 5.6% | [4] 0.45% | [5] 5.15% | [6] -2.05%

COCC1OC(OC2C3=C(C(C)C)CCC3(C)/C=C3\C(CCC3(O)COC)C(C)C2O)C(O)C2OC3OC12OC3(C)C1CO1 (centres undefined)
inactive: [1] 28.1% | [2] 7.75% | [3] 21% | [4] 35.2% | [5] 31.6% | [6] -78%

COc1cccc(C2CC23C(=O)NC(=O)NC3=O)c1 (centres undefined)
inactive: [1] -18% | [2] -14.2% | [3] -2.1% | [4] 6.6% | [5] -19.2% | [6] -21.2%

CN1CCC2(CC1)c1ccccc1-c1ccccc12
inactive: [1] -7.7% | [2] -20.6% | [3] -2.6% | [4] -25% | [5] -12.7% | [6] -38.7%

O=c1[nH]c(=S)[nH]c(O)c1/C=C1\C=CC=N1
inactive: [1] -22.9% | [2] -3.95% | [3] -3.45% | [4] 1.85% | [5] 3.3% | [6] -14.1%

CCN(CC)C(=O)N1CN(c2ccccc2)C2(CCN(CCCC3(c4ccc(F)cc4)OCCO3)CC2)C1=O
inactive: [1] 24.7% | [2] 24.1% | [3] 48% | [4] 19.7% | [5] 23.8% | [6] 49.9%

NC(=O)C(CBr)NCc1ccccc1 (centres undefined)
inactive: [1] -0.1% | [2] -13.6% | [3] -6.15% | [4] -27.8% | [5] 6.7% | [6] -10.6%
